In the supplement of paper PMC10849652:
Of roughly 7,900 targets only a part is listed; those with a hit were picked by preference. About 0.6% of all pairs of compound and target were hits. Unmarked numbers belong to inactive results.

Columns and labels:
Experiment in all cases: log2 fold change, soluble protein after heating vs DMSO (PISA); higher = thermal stabilisation; K562 cells, 10 uM, 30 min; active = over 0.2 and 3.5 SD of the protein, either way, in both replicates (recomputed)
[1] = compound: NC(=O)Nc1cc(-c2cccc(F)c2)sc1C(=O)N[C@H]1CCCNC1
Method in brief: (§1)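 Aliquots of K562 cells (2×10^6 cells/mL) treated with 10 μM compound for 30 min were heated for 3 min over 48°C-58°C. After pooling and extraction in PBS with 0.5% NP-40 at 4°C, soluble protein from a 21,000xg, 90 min spin was quantified by TMTpro 16plex LC-MS/MS with channel sums equalised. Thermal stability is expressed against control samples, from duplicates, as a log2 fold change.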

[2] = compound: NC(=O)c1cnc(N[C@@H]2CCCC[C@@H]2N)nc1Nc1cccc(-n2nccn2)c1
Method in brief: as §1

[3] = compound: NC1(c2ccc(-c3nc4ccn5c(=O)[nH]nc5c4cc3-c3ccccc3)cc2)CCC1
Method in brief: as §1

[4] = compound: NCC(=O)Nc1ccc(-n2nc(C(F)(F)F)cc2-c2ccc3c(ccc4ccccc43)c2)cc1
Method in brief: as §1

entinostat = compound: Nc1ccccc1NC(=O)c1ccc(CNC(=O)OCc2cccnc2)cc1 [entinostat]
Method in brief: as §1

vorinostat = compound: O=C(CCCCCCC(=O)Nc1ccccc1)NO [vorinostat]
Method in brief: as §1

citarinostat = compound: O=C(CCCCCCNC(=O)c1cnc(N(c2ccccc2)c2ccccc2Cl)nc1)NO [citarinostat]
Method in brief: as §1

silmitasertib = compound: O=C(O)c1ccc2c(c1)nc(Nc1cccc(Cl)c1)c1ccncc12 [silmitasertib]
Method in brief: as §1

[5] = compound: O=C1NC(=O)C(c2cnc3ccccn23)=C1c1cn2c3c(cc(F)cc13)CN(C(=O)N1CCCCC1)CC2
Method in brief: as §1

[6] = compound: c1cc(OCCN2CCCCC2)cc(-c2n[nH]c3ccc(-c4nnc[nH]4)cc23)c1
Method in brief: as §1

entospletinib = compound: c1cn2cc(-c3ccc4cn[nH]c4c3)nc(Nc3ccc(N4CCOCC4)cc3)c2n1 [entospletinib]
Method in brief: as §1

Chain of UniProt O00408 (O00408 whole entry, looked up): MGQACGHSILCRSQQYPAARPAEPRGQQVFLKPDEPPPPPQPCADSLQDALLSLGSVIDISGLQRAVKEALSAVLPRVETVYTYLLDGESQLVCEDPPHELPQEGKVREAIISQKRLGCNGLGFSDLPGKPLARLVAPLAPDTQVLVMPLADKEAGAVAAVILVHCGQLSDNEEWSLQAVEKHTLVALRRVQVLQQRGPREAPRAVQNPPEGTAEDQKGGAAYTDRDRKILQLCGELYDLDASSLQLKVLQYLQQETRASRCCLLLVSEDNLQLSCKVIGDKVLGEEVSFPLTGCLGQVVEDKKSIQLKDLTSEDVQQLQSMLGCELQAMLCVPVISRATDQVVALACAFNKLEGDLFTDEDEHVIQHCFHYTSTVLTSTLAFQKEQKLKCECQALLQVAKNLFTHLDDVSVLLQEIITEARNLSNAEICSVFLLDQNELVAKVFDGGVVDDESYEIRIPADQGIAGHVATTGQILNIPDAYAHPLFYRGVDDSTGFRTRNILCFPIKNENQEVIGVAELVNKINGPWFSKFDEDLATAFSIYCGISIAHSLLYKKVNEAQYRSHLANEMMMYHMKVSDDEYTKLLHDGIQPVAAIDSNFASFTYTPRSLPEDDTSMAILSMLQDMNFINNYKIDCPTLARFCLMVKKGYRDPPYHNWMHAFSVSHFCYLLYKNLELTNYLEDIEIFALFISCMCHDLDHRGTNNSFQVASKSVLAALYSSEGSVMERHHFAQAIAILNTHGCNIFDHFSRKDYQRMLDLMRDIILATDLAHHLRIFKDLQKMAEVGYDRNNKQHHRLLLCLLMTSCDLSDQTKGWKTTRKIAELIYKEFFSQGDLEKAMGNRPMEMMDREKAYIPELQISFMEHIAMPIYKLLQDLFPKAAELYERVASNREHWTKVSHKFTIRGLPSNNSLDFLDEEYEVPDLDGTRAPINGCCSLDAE
Chain of UniProt Q8TBX8 (Q8TBX8 whole entry, looked up): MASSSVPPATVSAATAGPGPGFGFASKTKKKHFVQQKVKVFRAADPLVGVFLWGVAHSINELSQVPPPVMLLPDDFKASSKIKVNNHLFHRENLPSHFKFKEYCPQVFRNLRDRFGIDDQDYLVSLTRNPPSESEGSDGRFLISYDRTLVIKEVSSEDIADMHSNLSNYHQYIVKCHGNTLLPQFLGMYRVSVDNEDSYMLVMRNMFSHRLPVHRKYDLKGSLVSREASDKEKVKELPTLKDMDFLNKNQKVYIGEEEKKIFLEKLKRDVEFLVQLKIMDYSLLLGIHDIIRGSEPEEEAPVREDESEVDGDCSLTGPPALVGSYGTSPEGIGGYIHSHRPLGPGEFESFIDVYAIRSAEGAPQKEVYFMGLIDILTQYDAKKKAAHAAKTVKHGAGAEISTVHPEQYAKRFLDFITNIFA
Chain of UniProt O00628 (O00628 whole entry, looked up): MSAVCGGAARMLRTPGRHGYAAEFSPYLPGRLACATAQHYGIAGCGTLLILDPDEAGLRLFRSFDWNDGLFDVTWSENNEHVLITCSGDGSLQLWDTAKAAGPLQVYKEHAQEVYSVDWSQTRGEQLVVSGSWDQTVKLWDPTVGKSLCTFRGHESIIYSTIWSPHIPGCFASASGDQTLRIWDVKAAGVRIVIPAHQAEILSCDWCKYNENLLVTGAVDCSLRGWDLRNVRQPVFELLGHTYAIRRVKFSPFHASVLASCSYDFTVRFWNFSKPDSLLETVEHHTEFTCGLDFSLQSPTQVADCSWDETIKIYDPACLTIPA
Chain of UniProt Q29RF7 (Q29RF7 whole entry, looked up): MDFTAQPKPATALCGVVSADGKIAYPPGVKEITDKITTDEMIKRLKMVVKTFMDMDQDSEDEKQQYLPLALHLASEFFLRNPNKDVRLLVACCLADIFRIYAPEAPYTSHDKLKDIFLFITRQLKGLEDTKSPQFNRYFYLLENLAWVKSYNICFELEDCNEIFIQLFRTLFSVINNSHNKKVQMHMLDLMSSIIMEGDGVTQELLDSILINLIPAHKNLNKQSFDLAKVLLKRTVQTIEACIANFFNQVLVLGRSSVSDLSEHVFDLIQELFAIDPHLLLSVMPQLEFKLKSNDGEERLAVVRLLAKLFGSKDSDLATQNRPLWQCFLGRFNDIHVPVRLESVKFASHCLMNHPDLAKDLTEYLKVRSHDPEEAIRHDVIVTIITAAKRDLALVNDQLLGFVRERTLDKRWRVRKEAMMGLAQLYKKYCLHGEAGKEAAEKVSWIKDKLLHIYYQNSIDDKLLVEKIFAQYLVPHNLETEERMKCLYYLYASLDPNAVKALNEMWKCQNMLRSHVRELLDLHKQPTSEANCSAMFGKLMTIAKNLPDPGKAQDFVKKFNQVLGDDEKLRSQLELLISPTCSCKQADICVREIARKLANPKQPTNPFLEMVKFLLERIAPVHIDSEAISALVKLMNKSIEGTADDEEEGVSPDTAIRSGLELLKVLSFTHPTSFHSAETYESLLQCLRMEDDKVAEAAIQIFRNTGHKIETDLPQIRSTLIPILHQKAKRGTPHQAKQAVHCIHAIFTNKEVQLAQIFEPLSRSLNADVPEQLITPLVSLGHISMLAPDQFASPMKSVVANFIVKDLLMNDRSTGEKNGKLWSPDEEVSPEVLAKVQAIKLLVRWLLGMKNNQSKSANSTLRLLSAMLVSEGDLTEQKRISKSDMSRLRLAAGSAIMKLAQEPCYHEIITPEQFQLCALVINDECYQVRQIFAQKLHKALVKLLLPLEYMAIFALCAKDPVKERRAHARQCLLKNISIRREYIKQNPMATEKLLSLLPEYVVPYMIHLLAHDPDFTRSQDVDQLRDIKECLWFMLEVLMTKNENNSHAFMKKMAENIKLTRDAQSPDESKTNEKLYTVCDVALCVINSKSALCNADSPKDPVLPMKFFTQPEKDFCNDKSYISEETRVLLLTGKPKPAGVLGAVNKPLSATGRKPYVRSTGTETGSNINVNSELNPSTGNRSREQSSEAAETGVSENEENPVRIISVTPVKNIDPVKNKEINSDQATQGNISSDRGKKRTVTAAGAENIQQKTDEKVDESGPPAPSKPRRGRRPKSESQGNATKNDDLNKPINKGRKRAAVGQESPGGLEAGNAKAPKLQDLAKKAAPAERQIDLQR
Chain of UniProt Q02156 (Q02156 whole entry, looked up): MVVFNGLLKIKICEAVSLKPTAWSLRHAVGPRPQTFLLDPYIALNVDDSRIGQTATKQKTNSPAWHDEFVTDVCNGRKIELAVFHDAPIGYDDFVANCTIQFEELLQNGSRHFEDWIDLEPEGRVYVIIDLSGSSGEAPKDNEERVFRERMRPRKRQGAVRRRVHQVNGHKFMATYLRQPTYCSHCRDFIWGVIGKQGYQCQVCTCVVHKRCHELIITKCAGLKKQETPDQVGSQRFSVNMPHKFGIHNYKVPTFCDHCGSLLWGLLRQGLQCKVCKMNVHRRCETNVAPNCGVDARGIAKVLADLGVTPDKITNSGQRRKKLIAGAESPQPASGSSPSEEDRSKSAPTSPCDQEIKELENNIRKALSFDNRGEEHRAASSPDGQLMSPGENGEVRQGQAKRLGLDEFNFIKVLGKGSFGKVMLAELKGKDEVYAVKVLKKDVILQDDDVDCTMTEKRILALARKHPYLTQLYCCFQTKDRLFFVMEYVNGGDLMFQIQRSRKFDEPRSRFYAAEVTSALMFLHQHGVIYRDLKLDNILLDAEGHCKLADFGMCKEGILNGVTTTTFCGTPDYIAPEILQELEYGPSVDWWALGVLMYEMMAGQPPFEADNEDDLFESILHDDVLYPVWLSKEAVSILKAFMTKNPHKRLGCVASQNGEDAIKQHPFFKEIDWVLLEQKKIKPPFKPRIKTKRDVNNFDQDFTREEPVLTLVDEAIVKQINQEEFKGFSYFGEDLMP
Chain of UniProt O43242 (O43242 whole entry, looked up): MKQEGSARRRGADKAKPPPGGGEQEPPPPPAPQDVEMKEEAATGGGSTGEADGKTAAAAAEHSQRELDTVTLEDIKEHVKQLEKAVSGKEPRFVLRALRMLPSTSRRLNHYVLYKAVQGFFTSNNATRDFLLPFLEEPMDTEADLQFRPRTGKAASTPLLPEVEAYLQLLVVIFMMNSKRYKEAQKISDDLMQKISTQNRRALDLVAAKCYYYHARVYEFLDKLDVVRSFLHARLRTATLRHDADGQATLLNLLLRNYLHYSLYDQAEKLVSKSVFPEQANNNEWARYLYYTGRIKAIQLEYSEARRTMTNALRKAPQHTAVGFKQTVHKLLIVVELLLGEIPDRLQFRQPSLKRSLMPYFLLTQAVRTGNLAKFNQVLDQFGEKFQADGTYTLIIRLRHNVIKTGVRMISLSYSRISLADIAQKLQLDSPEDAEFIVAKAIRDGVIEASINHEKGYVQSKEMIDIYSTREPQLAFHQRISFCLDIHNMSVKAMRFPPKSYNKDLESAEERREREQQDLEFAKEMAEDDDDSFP
Chain of UniProt Q15257 (Q15257 whole entry, looked up): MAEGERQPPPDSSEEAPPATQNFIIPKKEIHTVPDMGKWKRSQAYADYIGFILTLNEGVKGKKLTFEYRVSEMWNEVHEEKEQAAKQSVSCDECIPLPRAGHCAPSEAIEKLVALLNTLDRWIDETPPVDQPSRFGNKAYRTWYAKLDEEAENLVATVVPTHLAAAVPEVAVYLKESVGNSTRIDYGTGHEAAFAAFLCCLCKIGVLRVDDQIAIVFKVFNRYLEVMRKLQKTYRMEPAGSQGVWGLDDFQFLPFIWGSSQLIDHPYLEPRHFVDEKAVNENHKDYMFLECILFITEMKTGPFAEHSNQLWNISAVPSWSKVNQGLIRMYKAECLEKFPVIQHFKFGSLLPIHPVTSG
Chain of UniProt Q9Y5Y5 (Q9Y5Y5 whole entry, looked up): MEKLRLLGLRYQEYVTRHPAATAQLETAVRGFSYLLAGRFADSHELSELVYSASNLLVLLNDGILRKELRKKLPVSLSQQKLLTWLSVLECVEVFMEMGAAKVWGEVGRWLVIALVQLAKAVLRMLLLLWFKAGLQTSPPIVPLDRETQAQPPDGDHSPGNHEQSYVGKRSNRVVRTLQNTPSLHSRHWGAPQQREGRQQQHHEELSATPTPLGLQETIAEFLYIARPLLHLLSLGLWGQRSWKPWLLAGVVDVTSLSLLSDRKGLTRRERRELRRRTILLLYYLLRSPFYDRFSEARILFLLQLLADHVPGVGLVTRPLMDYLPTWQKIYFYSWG

Row | Target | log2 fold change [1] | log2 fold change [2] | log2 fold change [3] | log2 fold change [4] | log2 fold change (entinostat) | log2 fold change (vorinostat) | log2 fold change (citarinostat) | log2 fold change (silmitasertib) | log2 fold change [5] | log2 fold change [6] | log2 fold change (entospletinib)
1 | PTPN12 (UniProt Q05209) | 0.037 | -0.023 | -0.1 | -0.012 | 0.038 | -0.01 | 0.019 | 0.163 | 0.014 | -0.015 | -0.041
2 | PNPLA2 (UniProt Q96AD5) | -0.075 | -0.01 | -0.05 | -0.004 | 0.078 | 0.192 | 0.087 | 0.065 | 0.012 | -0.138 | -0.056
3 | PEX16 isoform 2 (UniProt Q9Y5Y5) | 0.061 | -0.052 | -0.171 | -0.031 | 0.022 | 0.115 | 0.081 | -0.025 | 0.033 | -0.051 | -0.081
4 | PSPC1 (UniProt Q8WXF1) | -0.001 | -0.039 | 0.021 | -0.027 | -0.014 | 0.14 | 0.067 | -0.032 | -0.074 | -0.057 | 0.034
5 | PRKCE (UniProt Q02156) | -0.068 | -0.084 | -0.177 | -0.078 | 0.01 | 0.107 | -0.019 | -0.016 | -0.018 | -0.055 | 0.016
6 | PIGG (UniProt Q5H8A4) | -0.046 | -0.032 | -0.06 | 0.052 | 0.039 | -0.104 | 0.052 | 0.025 | -0.019 | 0.029 | -0.034
7 | PCYT1B (UniProt Q9Y5K3) | -0.019 | -0.007 | -0.218 | -0.03 | 0.043 | -0.038 | 0.084 | 0.077 | -0.231 | -0.025 | 0.057
8 | PISD (UniProt Q9UG56) | 0.023 | 0.019 | -0.009 | 0.045 | -0.047 | 0.069 | 0.035 | -0.019 | -0.097 | -0.006 | -0.009
9 | PIP4P2 (UniProt Q8N4L2) | 0.02 | -0.152 | -0.373 (active) | -0.024 | 0.007 | 0.042 | -0.02 | 0.074 | 0.082 | 0.051 | 0.115
10 | PGGT1B (UniProt P53609) | -0.048 | -0.014 | -0.062 | -0.021 | -0.047 | -0.046 | 0.038 | 0.021 | 0.02 | -0.042 | -0.037
11 | PIP4K2C (UniProt Q8TBX8) | 0.016 | 0.192 | -0.125 | 0.293 | -0.027 | -0.071 | -0.036 | 0.497 | 0.12 | 0.036 | -0.031
12 | PPM1G (UniProt O15355) | -0.147 | -0.086 | -0.018 | -0.181 | 0.017 | 0.079 | 0.033 | 0.031 | -0.114 | -0.102 | 0.094
13 | PDE2A (UniProt O00408) | 0.035 | -0.008 | -0.018 | -0.033 | -0.082 | 0.118 | -0.032 | 0.035 | -0.052 | 0.018 | 0.015
14 | PARP1 (UniProt P09874) | -0.128 | -0.064 | -0.102 | -0.09 | 0.142 | 0.042 | 0.091 | 0.039 | -0.173 | 0 | -0.092
15 | PCGF2 (UniProt P35227) | -0.164 | -0.125 | -0.048 | -0.025 | 0.114 | -0.059 | 0.134 | 0.051 | -0.069 | -0.022 | 0
16 | PEX7 (UniProt O00628) | -0.017 | -0.031 | -0.022 | -0.03 | -0.077 | 0.013 | 0.074 | -0.017 | -0.051 | 0.042 | -0.01
17 | PRPF4B (UniProt Q13523) | -0.057 | -0.075 | -0.022 | -0.065 | -0.008 | 0.025 | 0.033 | 0.01 | 0.055 | -0.328 (active) | 0.09
18 | PCNT (UniProt O95613) | -0.341 | -0.277 | -0.106 | -0.294 | -0.129 | -0.137 | -0.076 | 0.11 | -0.142 | -0.233 | 0.14
19 | PTPA (UniProt Q15257) | -0.022 | 0.001 | -0.021 | 0.028 | 0 | 0.004 | 0.028 | -0.027 | -0.021 | -0.015 | -0.004
20 | PSMD3 (UniProt O43242) | -0.027 | 0.009 | -0.032 | 0.041 | -0.02 | -0.009 | -0.009 | 0.008 | 0.014 | -0.082 | 0.049
21 | PSME4 (UniProt Q14997) | 0.047 | -0.054 | -0.204 | -0.03 | 0.011 | 0.127 | 0.047 | -0.007 | 0.02 | -0.092 | -0.003
22 | PKM isoform 2 (UniProt P14618) | 0.123 | 0.175 | -0.063 | 0.116 | 0.05 | -0.195 | -0.075 | -0.052 | 0.043 | -0.093 | 0.128
23 | PGM3 isoform 4 (UniProt O95394) | -0.039 | -0.118 | -0.147 | -0.063 | 0.015 | 0.061 | 0.046 | -0.012 | -0.008 | -0.024 | -0.047
24 | PCBP2 (UniProt F8VRH0) | 0.187 | -0.017 | -0.175 | 0.013 | 0.051 | 0.247 | 0.006 | -0.105 | 0.144 | -0.01 | -0.004
25 | PTDSS1 (UniProt P48651) | 0.043 | -0.045 | 0.022 | -0.007 | -0.058 | 0.199 | -0.051 | 0.091 | 0.184 | -0.06 | 0.147
26 | PGK2 (UniProt P07205) | -0.056 | -0.032 | -0.038 | -0.134 | 0.021 | -0.056 | -0.121 | 0.172 | -0.532 (active) | -0.012 | -0.035
27 | PPP1R35 (UniProt Q8TAP8) | 0.054 | -0.004 | -0.037 | -0.002 | -0.06 | -0.089 | -0.058 | 0.003 | 0.002 | -0.001 | -0.04
28 | PDS5A (UniProt Q29RF7) | -0.076 | -0.024 | -0.061 | 0.018 | 0.306 | 0.062 | 0.068 | 0.017 | -0.103 | -0.075 | 0.039
